From ChEMBL document CHEMBL1857833, “Screening and optimization of specific chemical series against human African Trypanosomiasis (HAT)” come the findings set out here.

One may read the % inhibition as the drop in the measured response relative to a control, in per cent.

Out of some 4,400 compounds screened, about 390 (8.9%) showed an effect of 50% or more. This is one part of a sample in which strong results are shown more often than they occur.

The assay relates to Trypanosoma brucei. The assay can be described thus: DNDI: Inhibition of Human African Trypanosomiasis, SBRI 427, in vitro at 2 ug.mL-1. Type of assay: functional.
For `C=CCN1CCN(/C(=N\O)c2ccc(C)nc2OCc2ccccc2F)CC1`, the “% inhibition” value is 3%.
For the compound `CCC(CC)N/C(=N\O)c1ccnc(Oc2ccc(OC)cc2)c1`, the “% inhibition” value was 97%.
On to `CCOc1ccccc1CN/C(=N\O)c1cccnc1Oc1ccc(CC)cc1`, for which the “% inhibition” value is reported as 99%.
For `COCC(C)N/C(=N\O)c1cccnc1Oc1ccc(C)c2c1CCC2` (stereo not given), the “% inhibition” value stood at 12%.
Take `FC(F)(F)CNCc1coc(-c2ccc(Cl)cc2Cl)n1`: the “% inhibition” value is 23%.
For `Cc1ccc(Oc2cc(/C(=N/O)NCc3cccnc3)ccn2)c(C)c1`, the “% inhibition” value is -3%.
On to `CC(C)c1ccc(Oc2ncccc2/C(=N/O)NCc2ccco2)cc1`, for which the “% inhibition” value is on record as 96%.
For `Fc1ccc(-c2nc(CNCc3ccccc3C(F)(F)F)co2)cc1` the value was 18%; for `COC[C@H]1CCCN1Cc1coc(-c2ccc(O)cc2)n1`, 16%.
For the compound `Cc1ccc(Oc2ncccc2/C(=N/O)N2CC=CCC2)c2c1CCC2`, the “% inhibition” value was 14%.
Regarding `C#CC1(NCc2coc(-c3ccccc3Cl)n2)CCCCC1`, the “% inhibition” value is recorded as -12%.
Turning to `Cc1ccc(-c2nc(CN3CCN(C(=O)C4CCCO4)CC3)co2)cc1` (stereo not given), the “% inhibition” value came to 21%.
`CCOc1ccccc1-c1nc(CN(C)Cc2cccc3ccccc23)co1`: the “% inhibition” value is 15%.
For `N/C(=N/O)c1cccnc1Oc1ccc2ccccc2c1`, the “% inhibition” value is reported as -3%.
As for `CCN(CCC#N)Cc1coc(-c2cccc3ccccc23)n1`, the “% inhibition” value is recorded as 10%.
In the case of `Cc1cccc(Oc2nc(C)ccc2/C(=N/O)N2CCN(c3ccc(F)cc3)CC2)c1`, the “% inhibition” value is 12%.
Consider `CC(C)c1cccc(Oc2cc(/C(=N/O)NCc3ccncc3)ccn2)c1`, for which the “% inhibition” value turned out to be 10%.
For `Cc1cc(C)cc(Oc2nc(C)ccc2/C(=N/O)N2c3ccccc3CCC2C)c1` (stereo not given) the value was 98%.
On to `CC(C)(C)COc1ncccc1/C(=N/O)NCC1CCCO1` (stereo not given), for which the “% inhibition” value came out at 4%.
For the compound `COC(=O)C1CCN(/C(=N\O)c2ccc(C)nc2Oc2cccc3cnccc23)CC1`, the “% inhibition” value is on record as 21%.
`COc1ccc(CN/C(=N\O)c2cccnc2Oc2ccccc2)cc1`: the “% inhibition” value worked out at 14%.
On to `CCC(CC)N/C(=N\O)c1cccnc1Oc1ccccc1SC`, for which the “% inhibition” value amounted to 99%.
With `C=CCc1ccc(Oc2nc(C)ccc2/C(=N/O)N2CCSCC2)c(OC)c1`, the “% inhibition” value is listed as 48%.
On to `c1ccc(-c2nc(CN3CCN(C4CCCCC4)CC3)co2)cc1`, for which the “% inhibition” value is given as -4%.
`Clc1ccccc1-c1nc(CN2CC=CCC2)co1`: the “% inhibition” value is on record as 14%.
For `CC(C)c1ccc(Oc2ncccc2/C(=N/O)N2CCC=N2)cc1` the value was -4%.
For `O/N=C(/c1cccnc1Oc1ccccc1Cl)N1CCN(C2CCCC2)CC1` the value was -2%; for `CC(C)Oc1ccccc1Oc1ncccc1/C(=N/O)NCC1CCCO1` (stereo not given), -11%.
On to `Clc1ccccc1-c1nc(CN2CCN(C/C=C/c3ccccc3)CC2)co1`, for which the “% inhibition” value is -22%.
On to `CCOc1cccc(-c2nc(CNCCN3CCOCC3)co2)c1`, for which the “% inhibition” value is reported as -2%.
